Screening data deposited in PubChem by several laboratories.
Y pestis TopoI – blocks Yersinia pestis topoisomerase I activity. Y. pestis Topo-I cleavage product accumulation, plate reader. activity, % at 10 µM. 0.064% of 360,000 active. AID 504884; in the data active = activity above about 50%, passing the limit was not always enough; inconclusive = no clear call, values can overlap the other calls
Rv3671c protease – inhibits the M. tuberculosis serine protease Rv3671c; inhibition, % at 5.96 µM; 0.048% of 320,000 active; in the data active = inhibition above about 38%;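 note: extracellular domain of Rv3671c used as enzyme; 0% = enzyme with DMSO and 100% = no enzyme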
Target sequence (P9WHR9 whole entry, looked up, the tested form may be a part): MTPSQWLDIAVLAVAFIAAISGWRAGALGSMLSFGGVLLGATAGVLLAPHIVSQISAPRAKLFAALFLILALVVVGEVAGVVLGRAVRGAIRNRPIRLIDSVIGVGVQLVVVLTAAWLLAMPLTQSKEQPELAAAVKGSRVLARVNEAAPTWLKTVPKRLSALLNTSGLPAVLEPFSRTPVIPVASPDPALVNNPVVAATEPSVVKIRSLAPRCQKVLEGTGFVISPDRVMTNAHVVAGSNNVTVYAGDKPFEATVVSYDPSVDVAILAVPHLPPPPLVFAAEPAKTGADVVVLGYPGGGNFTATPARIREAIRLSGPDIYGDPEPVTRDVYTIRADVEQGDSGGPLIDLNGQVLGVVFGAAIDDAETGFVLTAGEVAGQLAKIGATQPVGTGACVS
PfHsp40 rescue – compounds rescuing yeast from Plasmodium falciparum HSP40 toxicity. S. cerevisiae expressing PfHsp40, growth rescue, ATP luminescence. growth rescue, % at 12.5 µM. 0.68% of 340,000 active. AID 504582; in the data active = growth rescue above about 28%, passing the limit was not always enough; inconclusive = no clear call, values can overlap the other calls;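 note: yeast W303a lacking pdr1 and pdr3 grown in galactose medium; growth measured after three days at 30 °C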
Mtb betalactam – beta-lactam sensitization of Mtb H37Rv. M. tuberculosis H37Rv growth with meropenem, percent inhibition. 0.27% of 330,000 active. inhibition, % at 25 µM; call rule not given here;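 note: growth measured after seven days incubation then overnight dye step; 0% = bacteria only wells and 100% = bacteria with antibiotic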
Mtb UGM inh – Mtb UDP-galactopyranose mutase inhibition. 0.06% of 320,000 active. inhibition, % at 10 µM. purified UGM, fluorescence polarization probe displacement. P9WIQ1; in the data active = inhibition above about 10%, passing the limit was not always enough; inconclusive = no clear call, values can overlap the other calls
FadD28 FP inh – blocks FadD28 binding to the bisubstrate probe. fluorescence polarization. inhibition, % at 12.5 µM. 0.22% of 360,000 active; in the data active = inhibition above about 8.5%, passing the limit was not always enough; inconclusive = no clear call, values can overlap the other calls
Active calls of the source: *. Shown are actives, neighbours in structure and some others; about 0.98% of the full set was active somewhere.

`CN(Cc1cn(C)c2ccccc12)C(=S)Nc1cc(F)cc(F)c1` gave Y pestis TopoI -3, Rv3671c protease 3, PfHsp40 rescue 57*, Mtb betalactam -3, Mtb UGM inh 3 and FadD28 FP inh 1.
`O=C(Nc1cccc(Cl)c1)ON1CCCCC1` gave Y pestis TopoI 8 and FadD28 FP inh -3.
For O=C(O)c1ccc(/C=C/c2ccc3cccc(O)c3n2)cc1 the results were Y pestis TopoI -3, PfHsp40 rescue 0 and FadD28 FP inh -6.
CC(NNC(=S)N1CCCCCC1)c1ccc2ccccc2n1 (configuration not stated) was read as FadD28 FP inh -2.
For O=C(NCc1ccccn1)Nc1ccccc1C(F)(F)F the results were Y pestis TopoI -3, Rv3671c protease -8, PfHsp40 rescue -1, Mtb betalactam -3, Mtb UGM inh -2 and FadD28 FP inh -2.
CC1CCN(S(=O)(=O)c2ccc(C(=O)NNC(=O)C3CC3)cc2)CC1 was read as Y pestis TopoI 7, Rv3671c protease 3, PfHsp40 rescue 124*, Mtb betalactam 3, Mtb UGM inh -3 and FadD28 FP inh -2.
COC(C/C=C\C(=O)[C@@H](C)OCc1ccccc1)OC was read as Rv3671c protease -3, Mtb betalactam 50 and Mtb UGM inh -2.
Screening C[C@H](N)C(=O)NC[C@H]1O[C@@H](n2cnc3c(N)ncnc32)[C@H](O)[C@@H]1O returned Y pestis TopoI 0, PfHsp40 rescue -2 and FadD28 FP inh 0.
COc1cc(C(O)c2nc(-c3ccc(N(C)C)cc3)cs2)ccc1F (configuration not stated) was read as Y pestis TopoI -5 and FadD28 FP inh -1.
`COC(=O)C1=C(c2ccc3ccccc3c2)C[C@@H]2CC[C@H]1N2C` gave Y pestis TopoI -4, Rv3671c protease 6, PfHsp40 rescue 1, Mtb betalactam 0, Mtb UGM inh 2 and FadD28 FP inh -2.
For Cn1ncc([N+](=O)[O-])c1C(=O)Nc1ccccc1C#N the results were Y pestis TopoI -7 and FadD28 FP inh -3.
`O=Cc1c(OCc2ccccc2)ccc2ccccc12` gave Y pestis TopoI 24, Rv3671c protease 2, PfHsp40 rescue 100*, Mtb betalactam 6, Mtb UGM inh 0 and FadD28 FP inh -1.
`O=C(Nc1nc(-c2ccccn2)cs1)c1ccco1` gave Y pestis TopoI -7, Rv3671c protease -3, PfHsp40 rescue 43*, Mtb betalactam 93, Mtb UGM inh 4 and FadD28 FP inh -6.
N#Cc1ccc(C(=O)N2CCC3CC2c2cc(N4CCCCC4)ccc23)cc1 (configuration not stated) was read as Y pestis TopoI 16 and FadD28 FP inh 0.
For CCCCCCCCCCOC(=O)Cn1c(COc2cccc(C)c2)[n+](C)c2ccccc21 the results were Y pestis TopoI -9, Rv3671c protease -6, PfHsp40 rescue 213*, Mtb betalactam 71, Mtb UGM inh -1 and FadD28 FP inh -50.
`Cc1ccc2cc(CN(Cc3cccs3)Cc3nnnn3CC3CCCO3)c(=O)[nH]c2c1C` (configuration not stated) gave Y pestis TopoI 23, PfHsp40 rescue 73* and FadD28 FP inh 1.
For C=CC(=O)Nc1cccc(N(C)c2ccnc(Nc3ccc(N4CCN(C)CC4)cc3)n2)c1 the results were Y pestis TopoI -19, PfHsp40 rescue -1 and FadD28 FP inh -2.
For Cc1ccc2[nH]c(=O)c(CN(Cc3cccs3)Cc3nnnn3CC3CCCO3)cc2c1 (configuration not stated) the results were Y pestis TopoI 28, Rv3671c protease -4, PfHsp40 rescue 105*, Mtb betalactam 2, Mtb UGM inh 2 and FadD28 FP inh -2.
Screening CCCCC(=O)Nc1nc2c(s1)COc1ccccc1-2 returned Y pestis TopoI 9, Rv3671c protease -29, PfHsp40 rescue 1, Mtb betalactam 1, Mtb UGM inh 2 and FadD28 FP inh 0.
`CCOc1ccc(S(=O)(=O)NC2CCCCCC2)cc1` gave Y pestis TopoI 12, Rv3671c protease 2, PfHsp40 rescue 1, Mtb betalactam -1, Mtb UGM inh 0 and FadD28 FP inh 1.
O=C(NCc1cccc(F)c1)c1cccc2c1C(=O)c1ccc(N3CCC(Cc4ccccc4)CC3)cc1S2(=O)=O was read as Y pestis TopoI 12, Rv3671c protease -25, PfHsp40 rescue 1, Mtb betalactam -3, Mtb UGM inh 22* and FadD28 FP inh -3.
For Cc1ccc(-c2nnc(SCC#CCOC(=O)c3cccs3)o2)cc1 the results were Y pestis TopoI 56*, Rv3671c protease -7, PfHsp40 rescue 1, Mtb betalactam 100, Mtb UGM inh 1 and FadD28 FP inh -2.
For COc1ccc(C(CCN2CCOCC2)c2c(O)cc(OC)cc2OC)cc1 (configuration not stated) the results were Y pestis TopoI -13, Rv3671c protease -4, PfHsp40 rescue -1, Mtb betalactam -12, Mtb UGM inh 0 and FadD28 FP inh -3.
Screening O=C1CC(O)(C(F)(F)F)Oc2c1ccc1ccccc21 (configuration not stated) returned Y pestis TopoI -1, Rv3671c protease 4, PfHsp40 rescue 54*, Mtb betalactam 7, Mtb UGM inh 1 and FadD28 FP inh -2.
Screening Cc1ccc(-c2cc(-c3ccc(F)cc3)n[nH]2)c(O)c1 returned Y pestis TopoI -5, PfHsp40 rescue 180*, Mtb betalactam 14, Mtb UGM inh 1 and FadD28 FP inh -1.
CC1=CC(C)(C)N(S(=O)(=O)c2ccc(F)cc2)c2ccccc21 was read as Y pestis TopoI 9, Rv3671c protease 2, PfHsp40 rescue 1, Mtb betalactam inconclusive, Mtb UGM inh 4 and FadD28 FP inh -3.
`O=C(Nc1nc2ccc(SC(F)F)cc2s1)c1ccc(NS(=O)(=O)c2ccc(F)c(F)c2)cc1` gave Y pestis TopoI 7, Rv3671c protease -213, PfHsp40 rescue -2, Mtb betalactam 100, Mtb UGM inh 0 and FadD28 FP inh 17*.
For CC(=O)c1ccc2c(c1)C1C=CCC1C(c1cc3c(cc1Br)OCO3)N2 (configuration not stated) the results were Y pestis TopoI 4, Rv3671c protease -8, PfHsp40 rescue -1, Mtb betalactam 44, Mtb UGM inh -2 and FadD28 FP inh -3.
Cc1cc(C)c(S(=O)(=O)NC2CC3CCC2C3)c(C)c1 (configuration not stated) was read as Y pestis TopoI 11, Rv3671c protease -4, PfHsp40 rescue 64*, Mtb betalactam 6, Mtb UGM inh 0 and FadD28 FP inh -1.
`Oc1ccccc1-c1cc(-c2ccccc2)n[nH]1` gave Y pestis TopoI -6, Rv3671c protease -5, PfHsp40 rescue inconclusive, Mtb betalactam 9, Mtb UGM inh 1 and FadD28 FP inh -8.
Screening CCN1C(=O)[C@H]2[C@@H](c3ccc(OC)cc3)N[C@]3(CCCN(Cc4ccc(C(F)(F)F)cc4)C3=O)[C@H]2C1=O returned Y pestis TopoI 5 and FadD28 FP inh -5.
FC(F)C(F)(F)Oc1cccc(Nc2nccn3c(-c4cccc5cccnc45)cnc23)c1 was read as Y pestis TopoI 10 and FadD28 FP inh -3.
Screening O=C(NCc1ccccc1Cl)c1csc(COCCO)n1 returned Y pestis TopoI -5 and FadD28 FP inh 1.
